Experimental data: PubChem BioAssay AID1159580 (chemical genetic matrix, 2015)
“And” between values parts separate entries of the source, which are not always exact repeats. Identical values can stand only once. Screen size: about 5,500 compounds; about 2,000 (36%) were called active. Not shown: some 18% with an inconclusive outcome. Cut-off read from the data, not from the text of the source: active = normalized growth mostly below about 0.91 (no sharp cut-off); inconclusive = no clear call, values can overlap the other calls; inactive = mostly above about 0.92. This is one part of the list.

Test: chemical genetic growth profiling, strain panel (AID 1159580);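 note: tested at 20 µM; growth read once vehicle control cultures reached saturation at 30 °C; 1 = growth at the plate median or of vehicle wells; lower values mean less growth of the strain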
Conditions: S. cerevisiae deletion strains, growth OD

Measured: normalized growth

NC(Cc1c[nH]c2ccccc12)C(=O)O (configuration not stated)
inactive: locus YAL013W, strain DEP1, stronger effect = lower value 1 | locus YAL021C, strain ccr4, stronger effect = lower value 1 | locus YAL026C, strain drs2, stronger effect = lower value 1.01 | locus YAL030W, strain snc1, stronger effect = lower value 1.02 | locus YBL061C, strain skt5, stronger effect = lower value 1.04 | locus YBR009C, strain hhf1, stronger effect = lower value 1 | locus YBR021W, strain FUR4, stronger effect = lower value 1.01 | locus YBR023C, strain chs3, stronger effect = lower value 1.02 | locus YBR171W, strain sec66, stronger effect = lower value 1.03 | locus YBR229C, strain ROT2, stronger effect = lower value 0.957 | locus YBR231C, strain swc5, stronger effect = lower value 1.02 | locus YBR279W, strain paf1, stronger effect = lower value 1.02 | locus YCL011C, strain gbp2, stronger effect = lower value 1.02 | locus YCL016C, strain dcc1, stronger effect = lower value 1.01 | locus YCL029C, strain bik1, stronger effect = lower value 0.98 | locus YCL061C, strain MRC1, stronger effect = lower value 1.01 | locus YCL069W, strain vba3, stronger effect = lower value 1.03 | locus YCR088W, strain abp1, stronger effect = lower value 1.02 | locus YDL005C, strain med2, stronger effect = lower value 1.03 | locus YDL035C, strain GPR1, stronger effect = lower value 1 | locus YDL040C, strain nat1, stronger effect = lower value 1.03 | locus YDL074C, strain BRE1, stronger effect = lower value 1.02 | locus YDL101C, strain DUN1, stronger effect = lower value 0.984 | locus YDL134C, strain PPH21, stronger effect = lower value 0.961 | locus YDL185W, strain tfp1, stronger effect = lower value 0.986 | locus YDL192W, strain arf1, stronger effect = lower value 0.984 | locus YDR001C, strain nth1, stronger effect = lower value 1.04 | locus YDR069C, strain doa4, stronger effect = lower value 1 | locus YDR101C, strain arx1, stronger effect = lower value 0.996 | locus YDR137W, strain rgp1, stronger effect = lower value 1.03 | locus YDR150W, strain NUM1, stronger effect = lower value 0.965 | locus YDR159W, strain sac3, stronger effect = lower value 1.02 | locus YDR162C, strain NBP2, stronger effect = lower value 0.998 | locus YDR195W, strain ref2 1.02 | locus YDR297W, strain sur2, stronger effect = lower value 1.02 | locus YDR318W, strain mcm21, stronger effect = lower value 0.988 | locus YDR334W, strain swr1, stronger effect = lower value 1.02 | locus YDR335W, strain msn5, stronger effect = lower value 1.03 | locus YDR388W, stronger effect = lower value 0.997 | locus YDR392W, strain spt3, stronger effect = lower value 0.939 | locus YDR502C, strain sam2, stronger effect = lower value 0.997 | locus YEL003W, strain gim4, stronger effect = lower value 1.01 | locus YEL037C, strain rad23, stronger effect = lower value 1.02 | locus YEL061C, strain CIN8 (second series), stronger effect = lower value 1.02 | locus YEL061C, strain CIN8, stronger effect = lower value 0.987 | locus YER015W, strain faa2, stronger effect = lower value 1.02 | locus YER016W, strain bim1, stronger effect = lower value 1.02 | locus YER110C, stronger effect = lower value 0.98 | locus YER111C, strain swi4, stronger effect = lower value 1.03 | locus YER155C, strain BEM2 (second series), stronger effect = lower value 0.997 | locus YER155C, strain BEM2, stronger effect = lower value 1.01 | locus YER167W, strain BCK2, stronger effect = lower value 1.01 | locus YFR010W, strain ubp6, stronger effect = lower value 1.02 | locus YGL078C, strain dbp3, stronger effect = lower value 0.982 | locus YGL086W, strain mad1, stronger effect = lower value 1.01 | locus YGL167C, strain pmr1, stronger effect = lower value 1.02 | locus YGL173C, strain kem1, stronger effect = lower value 1.03 | locus YGL227W, strain vid30, stronger effect = lower value 1.03 | locus YGL240W, strain doc1, stronger effect = lower value 1 | locus YGL248W, strain PDE1, stronger effect = lower value 0.991 | locus YGL253W, strain hxk2, stronger effect = lower value 1.01 | locus YGR078C, strain PAC10, stronger effect = lower value 0.991 | locus YGR135W, strain pre9, stronger effect = lower value 0.993 | locus YGR229C, strain SMI1, stronger effect = lower value 1 | locus YGR252W, strain gcn5, stronger effect = lower value 0.981 | locus YHR013C, strain ard1, stronger effect = lower value 1.02 | locus YHR027C, strain rpn1, stronger effect = lower value 1.02 | locus YHR030C, strain SLT2, stronger effect = lower value 0.988 and 0.966 | locus YHR079C, strain IRE1 (second series), stronger effect = lower value 0.989 | locus YHR079C, strain IRE1, stronger effect = lower value 0.983 | locus YHR094C, strain hxt1, stronger effect = lower value 0.988 | locus YHR129C, strain ARP1, stronger effect = lower value 0.993 | locus YHR142W, strain chs7, stronger effect = lower value 1.03 | locus YHR200W, strain rpn10, stronger effect = lower value 0.995 | locus YIL066C, strain RNR3, stronger effect = lower value 0.979 | locus YIL073C, strain SPO22, stronger effect = lower value 1 | locus YIL125W, strain kgd1, stronger effect = lower value 0.998 | locus YIR030C, strain dcg1, stronger effect = lower value 0.992 | locus YJL092W, strain hpr5, stronger effect = lower value 1.03 | locus YJL095W, strain BCK1 (second series), stronger effect = lower value 1.02 | locus YJL095W, strain BCK1, stronger effect = lower value 1.04 and 0.984 | locus YJL115W, strain asf1, stronger effect = lower value 1.03 | locus YJL129C, strain trk1, stronger effect = lower value 1.02 | locus YJL134W, strain LCB3, stronger effect = lower value 0.987 | locus YJL154C, strain vps35, stronger effect = lower value 1.02 | locus YJL164C, strain tpk1, stronger effect = lower value 1 | locus YJL166W, strain qcr8, stronger effect = lower value 1.01 | locus YJL168C, strain set2, stronger effect = lower value 0.99 | locus YJL187C, strain SWE1 (second series), stronger effect = lower value 0.973 | locus YJL187C, strain SWE1, stronger effect = lower value 1.03 | locus YJR043C, strain POL32, stronger effect = lower value 1.01 | locus YJR066W, strain TOR1, stronger effect = lower value 0.978
